# Laboratory results as given in PubChem BioAssay (NCATS).
# Where “and” joins values, the source holds several entries; their conditions need not be identical. Equal entries are not always repeated. Records with an inconclusive call do not appear. Calls of active or inactive are those of the source. The call rests on the fitted dose curve; in most records, active means well fitted curve in the direction sought with a large enough effect; inconclusive means small, poorly fitted or top-dose-only effect, or another doubt; inactive means no such curve, though single readings can be large; an effect the other way counts as inactive or inconclusive.
# Assay: Cell Viability qHTS for small molecule stabilizers of the endoplasmic reticulum resident proteome (AID 1508629);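 further: human SH-SY5Y neuroblastoma cells carrying the GLuc-SERCaMP reporter; compound exposure about 46 h in total before the viability read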
# Conditions: cell viability counter-screen, 100 nM thapsigargin for final 4 h
# On the % scale 0 is the no-effect control and ±100 the full control effect.
row,SMILES,max response
1,Nc1ccc(CCN2CCN(c3cccc(C(F)(F)F)c3)CC2)cc1,11.7% (inactive)
2,O[C@H]1[C@H]2[C@H](O)CCCN2C[C@H]1O,13.7% (inactive) and 34.4% (inactive)
3,C[C@H](N)CN1CCc2ccc(Br)cc21,-3.5% (inactive)
4,Clc1ccc(N2CC3CCC(C2)N3)nn1,-7.5% (inactive)

# Assay: Primary qHTS for small molecule stabilizers of the endoplasmic reticulum resident proteome: Secreted ER Calcium Modulated Protein (SERCaMP) assay (AID 1508630)
# Conditions: SH-SY5Y GLuc-SERCaMP (Gaussia luciferase released on ER calcium loss) secretion, thapsigargin, luminescence; series mostly up to 38.4 µM; activity change, negative = inhibition: at the top concentration
# Summary of the method: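 The SH-SY5Y reporter protocol was run at 3 concentrations up to 38.3 uM (primary) or 11 concentrations (follow-up): 16 h compound, 100 nM thapsigargin for 4 h, then extracellular luciferase luminescence.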
SMILES,"activity change, negative = inhibition",outcome
CN1CC[C@@]2(C)c3cc(OC(=O)Nc4ccccc4)ccc3N(C)[C@@H]12,-11.6% (inactive),–
CCOC(=O)c1ncn2c1[C@@H]1CCCN1C(=O)c1cc(OC)ccc1-2,5.99% (inactive),–
CCS(=O)(=O)Nc1cccc(C(=C2CCCCC2)c2cnc[nH]2)c1,-28.2% (inactive),–
Cc1c2ccncc2c(C)c2c1[nH]c1ccccc12,-28% (inactive),–
NC(CCCCCP(=O)(O)O)C(=O)O (configuration not stated),28% (inactive),–
COC(=O)N1CCN(C(=O)Cc2ccc(Cl)c(Cl)c2)C(CN2CCCC2)C1 (configuration not stated),–,inactive
CCCN1CCc2cc(O)cc3c2[C@H]1Cc1ccc(O)c(O)c1-3,-22.7% (inactive),–
N[C@@]1(C(=O)O)CC[C@@H](C(=O)O)C1,-21.9% (inactive),–
CCN1C[C@@]2(COC)C3[C@@H](OC)C4[C@@H]1C3([C@@H]1C[C@]3(O)[C@H](OC(=O)c5ccccc5)[C@@H]1[C@]4(OC(C)=O)[C@@H](O)[C@@H]3OC)[C@H](OC)C[C@H]2O,-6.49% (inactive),–
CCCN(CCC)C1CCc2cccc(O)c2C1 (configuration not stated),-16% (inactive),–
COc1cc(CC(C)N)c(OC)cc1I (configuration not stated),2.15% (inactive),–
CC(N)[C@H](O)c1ccc(O)c(O)c1 (some centres not stated),-25.7% (inactive),–
CCN(CCCl)Cc1ccccc1Br,-16.5% (inactive),–
C[N+]1(C)CCOC(O)(c2ccc(-c3ccc(C4(O)C[N+](C)(C)CCO4)cc3)cc2)C1 (configuration not stated),–,inactive
Nc1ccc(CCN2CCN(c3cccc(C(F)(F)F)c3)CC2)cc1,-28.7% (inactive),–
CO[C@H]1CC=C2CCN3CCC4=C(CC(=O)OC4)[C@]23C1,–,inactive
NC(=O)c1ccc(OCC(O)CN2CC=C(c3ccc(F)cc3)CC2)cc1 (configuration not stated),44.8% (inactive),–
NCC(CP(=O)(O)O)c1ccc(Cl)cc1 (configuration not stated),–,inactive
CN(N=O)c1ccc(O)c(O)c1,-25% (inactive),–
NCCc1c[nH]c2ccc(C(N)=O)cc12,–,inactive
CCCN(CCC)[C@H]1CCc2c(F)ccc(O)c2C1,0.259% (inactive),–
CC1(C(=O)O)C2CCC(O2)C1(C)C(=O)O (configuration not stated),107% (inactive),–
COc1ccc2c(c1)c(CCN1CCOCC1)c(C)n2C(=O)c1cccc(Cl)c1Cl,-22.4% (inactive),–
O=S1(=O)N(CCN2CC=C(c3c[nH]c4cc(F)ccc34)CC2)c2cccc3c2N1CCC3,-3.92% (inactive),–
NCCCP(=O)(O)O,-28.2% (inactive),–
CCCN1CCC[C@@H](c2cccc(O)c2)C1,-21.2% (inactive),–
CCNC(=O)[C@H]1O[C@@H](n2cnc3c(N)ncnc32)[C@H](O)[C@@H]1O,–,inactive
O=C1CC[C@@]2(O)C3Cc4ccc(O)c5c4C2(CCN3CC2CC2)[C@H]1O5 (some centres not stated),-9.2% (inactive),–
